Source: PubChem BioAssay
Lassa entry inh: Lassa virus entry inhibition; hit rate 1.2% among 300,000; Lassa virus pseudotype entry inhibition, cell reporter; Potency, µM (series often up to 37.9 µM), for the others: top-dose activity change, negative = inhibition, most hits filed as inhibitors; calls by dose curve; tested in HEK293 cells; further: nearly all actives have a fitted effect of over 50% in size
VACV Venus inh: inhibitors of vaccinia virus (Venus reporter) | Vaccinia virus Venus reporter expression, fluorescence | Potency, µM (top dose mostly 36.5 µM), for the others: at the highest dose activity change, negative = inhibition, actives largely listed as inhibitors | hit rate 0.46% among 330,000 | AID 720580; calls by dose curve; tested in A549 cells; further: nearly all actives have a fitted effect of over 30% in size
VACV mCherry inh: vaccinia inhibition (mCherry reporter); Potency, µM (doses to about 36.5 µM), for the others: at the highest dose activity change, negative = inhibition, usual class: inhibitors; Vaccinia virus mCherry reporter infection, fluorescence; AID 720579; hit rate 0.63% among 310,000; calls by dose curve; tested in A549 cells; further: nearly all actives have a fitted effect of over 35% in size
MARV entry inh: Marburg virus entry inhibition. AID 540276. Marburg virus pseudotyped entry inhibition, cell reporter. hit rate 1.8% among 300,000. Potency, µM (titrated, usually from 37.8 µM), for inactives: top-dose activity change, negative = inhibition, actives largely listed as inhibitors; calls by dose curve; tested in HEK293 cells
HCV inhibitor: HCV inhibition; Huh7.5.1 HCVcc-Cre infection, luciferase reporter, 44 h; Potency, µM (doses to about 41.8 µM), for the others: top-dose activity change, negative = inhibition, hits mostly inhibitors; hit rate 3.4% among 340,000; active means well fitted inhibition curve with a large enough effect; inconclusive means small, poorly fitted or top-dose-only effect, or another doubt; inactive means no such curve, though single readings can be large or run the other way
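HCVcc-Cre virus at an moi near 0.5 was added right after compound to cells cultured 4 h from seeding (1,000 cells/well). Luciferase activity was determined 44 h later, 15 min after substrate addition at RT.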
* = called active by the depositor; [ ] = dose if it differs, or a comment. Rows were chosen to be rich in hits. Some 4.6% of all compounds tested hit in one or more screens of this group. On the % scale 0 is the no-effect control and ±100 the full control effect; potency means the concentration at half of the fitted maximal effect.

Results for NC(=S)N/N=C/c1ccc2cccc(OCc3ccccc3)c2n1 ?
Lassa entry inh: inconclusive; VACV Venus inh: inconclusive; VACV mCherry inh: inconclusive; MARV entry inh: inconclusive; HCV inhibitor: 11µM*

What do the screens show for `Cc1nn(C)c(Oc2ccccc2)c1CCNS(=O)(=O)c1ccc(Cl)cc1`?
Lassa entry inh: -23%; VACV Venus inh: inconclusive; VACV mCherry inh: inconclusive; MARV entry inh: -19%[46.1 µM]; HCV inhibitor: 10µM*

How did O=C(CCc1cccnc1)NCC1Cc2cccc(-c3ncccn3)c2O1 (configuration not stated) do in these assays?
VACV Venus inh: 18%; VACV mCherry inh: -2%

What do the screens show for `Cc1ccc(CSc2nnc([C@@H]3CCCN3C(=O)OC(C)(C)C)o2)cc1`?
HCV inhibitor: 22µM*

How did CN(C)CCNc1ccc(CO)c2sc3ccc(O)cc3c(=O)c12 do in these assays?
Lassa entry inh: 1µM*; VACV Venus inh: inconclusive; VACV mCherry inh: inconclusive; MARV entry inh: 0.89µM*; HCV inhibitor: inconclusive

How did COc1ccccc1OCC(=O)N/N=C(\C)c1ccc2ccccc2c1 do in these assays?
VACV Venus inh: -30%; VACV mCherry inh: inconclusive

What do the screens show for `C[C@H](CO)N1C[C@H](C)[C@H](CN(C)C(=O)Cc2ccncc2)Oc2ncc(Br)cc2C1=O`?
VACV Venus inh: 8.9µM*; VACV mCherry inh: inconclusive

How did COc1ccc(-c2cc3nc(-c4ccccc4)cc(N4CCC5(CC4)OCCO5)n3n2)cc1 do in these assays?
Lassa entry inh: -28%; VACV Venus inh: -4%; VACV mCherry inh: -10%; MARV entry inh: inconclusive; HCV inhibitor: inconclusive

Results for Cc1cc(/C=C2\SC(=S)N(C)C2=O)c(C)n1-c1ccc(O)cc1 ?
VACV Venus inh: -18%; VACV mCherry inh: inconclusive; HCV inhibitor: 11µM*

Results for Cc1ccc(NC(=O)c2c(C)oc3ccc(O)c(CN4CCCCCC4)c23)c(C)c1 ?
Lassa entry inh: inconclusive; VACV Venus inh: -14%[7.34 µM]; VACV mCherry inh: -14%[7.34 µM]; MARV entry inh: 3.5µM*

Results for Cc1cc(C)c(Cn2c(CCNC(=O)c3ccco3)nc3ccccc32)c(C)c1 ?
Lassa entry inh: -15%[46.1 µM]; VACV Venus inh: -14%; VACV mCherry inh: -23%; MARV entry inh: inconclusive

Results for Cc1cc(C)nc(NN=C(c2ccccc2)c2ccccc2)n1 ?
Lassa entry inh: inconclusive; VACV Venus inh: -10%; VACV mCherry inh: -1%; MARV entry inh: 10µM*; HCV inhibitor: inconclusive

Results for Cc1ccc(Cl)cc1N1CCN(C(=O)c2noc(C(C)C)c2[N+](=O)[O-])CC1 ?
HCV inhibitor: 3.5µM*

How did CCOC(=O)N1CCN(C(=O)CN(Cc2ccc(Cl)cc2)S(=O)(=O)c2ccc(C)cc2)CC1 do in these assays?
Lassa entry inh: 8.2µM*; MARV entry inh: -23%; HCV inhibitor: inconclusive

What do the screens show for `COc1ccc(-c2csc3ncnc(N4CCN(c5ccccc5Cl)CC4)c23)cc1`?
Lassa entry inh: -13%; VACV Venus inh: -20%; VACV mCherry inh: -22%; MARV entry inh: inconclusive; HCV inhibitor: inconclusive

How did CCOc1ccc(S(=O)(=O)n2cnc3cc(C)c(C)cc32)cc1 do in these assays?
Lassa entry inh: inconclusive; VACV Venus inh: inconclusive; VACV mCherry inh: inconclusive; MARV entry inh: 21µM*; HCV inhibitor: 10µM*

How did Cc1cccc(-n2nnc(-c3nc(-c4ccccc4)no3)c2N)c1C do in these assays?
Lassa entry inh: inconclusive; VACV Venus inh: 0%; VACV mCherry inh: 5%

How did COc1ccc(C)cc1-n1c(SCC(=O)NCC2CCCO2)nc2c([nH]c3ccccc32)c1=O (configuration not stated) do in these assays?
Lassa entry inh: -4%; VACV Venus inh: -17%; VACV mCherry inh: -1%; MARV entry inh: inconclusive; HCV inhibitor: 8.9µM*

Results for COc1cccc(Nc2nnc(SCc3cc([N+](=O)[O-])cc4c3OCOC4)s2)c1 ?
Lassa entry inh: -12%; VACV Venus inh: inconclusive; MARV entry inh: -19%; HCV inhibitor: 11µM*

Results for CCOCCCN1C(=O)CN(C2CCCCCC2)C(=O)C1c1ccc(OCC)c(OC)c1 (configuration not stated) ?
Lassa entry inh: inconclusive; VACV Venus inh: -8%; VACV mCherry inh: -16%

Results for COc1cc2ccc(C(C)=NNC(N)=S)cc2cc1OC ?
VACV Venus inh: inconclusive; VACV mCherry inh: 6.3µM*

What do the screens show for `COc1ccc(-c2sc3ccccc3c2-c2ccc(O)cc2)cc1`?
VACV Venus inh: -20%; VACV mCherry inh: inconclusive; HCV inhibitor: inconclusive

Results for CCOC(=O)c1ccccc1NC(=O)c1ccc(N(C)S(C)(=O)=O)cc1 ?
Lassa entry inh: -13%; VACV Venus inh: 0%; VACV mCherry inh: -1%; MARV entry inh: -4%; HCV inhibitor: 10µM*

Results for O=C(c1ccc(Cl)c(S(=O)(=O)Nc2ccc(F)cc2)c1)N1CCN(c2ccccn2)CC1 ?
Lassa entry inh: inconclusive; MARV entry inh: 15µM*; HCV inhibitor: -1%

How did COc1ccc(CCNC(=O)c2ccc3c(c2)N(Cc2ccc(C)cc2)CCS3)cc1OC do in these assays?
Lassa entry inh: inconclusive; VACV Venus inh: -13%; VACV mCherry inh: -16%; MARV entry inh: inconclusive; HCV inhibitor: 8.9µM*

How did COc1ccc(NC(=O)CN2C(=O)CCn3nc(-c4cccn4C)cc32)cc1 do in these assays?
Lassa entry inh: 5%[46.1 µM]; VACV Venus inh: -2%; VACV mCherry inh: -11%

What do the screens show for `C=CCOc1ccc(/C(O)=C2\C(=O)C(=O)N(CCN(C)C)[C@@H]2c2cccs2)cc1`?
MARV entry inh: 7%[46.1 µM]

What do the screens show for `C=CCN1C(=O)CSc2ccc(C(=O)NCc3ccco3)cc21`?
Lassa entry inh: -17%; MARV entry inh: -3%; HCV inhibitor: inconclusive

What do the screens show for `Cc1cccc(OCC(O)Cn2c(=N)n(CCN3CCCCC3)c3ccccc32)c1` (configuration not stated)?
Lassa entry inh: inconclusive; VACV Venus inh: inconclusive; VACV mCherry inh: inconclusive; MARV entry inh: 0.52µM*; HCV inhibitor: 7.1µM*

Results for COC(C(=O)C(O)C(C)O)C1Cc2cc3cc(OC4CC(OC5CC(O)C(O)C(C)O5)C(O)C(C)O4)c(C)c(O)c3c(O)c2C(=O)C1OC1CC(OC2CC(OC3CC(C)(O)C(O)C(C)O3)C(O)C(C)O2)C(O)C(C)O1 (configuration not stated) ?
VACV Venus inh: 0.28µM*; VACV mCherry inh: 0.28µM*

What do the screens show for `Cc1ccc(NC(=O)CSc2cc(=O)n(C)c3ccc(Cl)cc23)c(Br)c1`?
Lassa entry inh: 21%[46.1 µM]; VACV Venus inh: -12%; VACV mCherry inh: -4%; MARV entry inh: -6%[46.1 µM]
